# PubChem BioAssay AID504850 (National Center for Advancing Translational Sciences (NCATS), 2011)
# Hit rate of the full screen: of about 2,300 compounds, about 1,200 (52%) were called active. Another 34% or so got no clear call; they are omitted. The call rests on the fitted dose curve; in most records, active means well fitted inhibition curve with a large enough effect; inconclusive means small, poorly fitted or top-dose-only effect, or effect the other way; inactive means no such curve, though single readings can be large or run the other way. So high a share suggests a set chosen from earlier hits. The list shows a part of the results.
# Assay: Confirmation screen for delayed death inhibitors of the malarial parasite plastid, 48 hour incubation; further: nearly all actives have a fitted effect of over 65% in size
# Settings: P. falciparum-infected erythrocytes, luciferase growth; series mostly up to 28.7 µM; activity change, negative = inhibition: at the top concentration
# Summary of the method: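 Single-generation (48 h, 37 C) exposure of integrated firefly luciferase-reporter P. falciparum in red cells, 0.1% parasitemia at 2% hematocrit, Albumax-supplemented RPMI. Falling luciferase signal marks parasite growth inhibition.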
# On the % scale 0 is the no-effect control and ±100 the full control effect; potency means the concentration at half of the fitted maximal effect.
SMILES,Potency,"activity change, negative = inhibition"
O=C(O)CCc1ccc(-c2ccccc2)n1-c1ccc(C(=O)O)cc1,–,1.49% (inactive)
O=C(c1ccc(Br)o1)N1CCN(c2ccc3nnc(-c4ccccc4)n3n2)CC1,12.6 µM (active),–
Cc1cccc(NC(=O)COC(=O)c2cccc3c2C(=O)c2ccccc2C3=O)c1C,15.8 µM (active),–
Cc1ccc(C(=O)Nc2ccccc2SCC2CSc3nc4ccccc4c(=O)n32)cc1 (stereo not drawn),11.2 µM (active),–
CCC(=O)c1ccc(N2CCN(C(=O)c3cc([N+](=O)[O-])ccc3N3CCN(C)CC3)CC2)c(F)c1,10 µM (active),–
Cc1cc(C(=O)OC(C)C(=O)Nc2nc(-c3ccccc3)cs2)c(C)o1 (stereo not drawn),–,-23.8% (inactive)
CC(C)[C@H](NC(=O)N1CCn2c1nc1ccccc12)C(=O)N[C@H](C(=O)O)c1ccccc1,–,-7.59% (inactive)
Cc1ccc(-c2nn(-c3ccccc3)cc2CC(=S)N2CCOCC2)cc1,14.1 µM (active),–
COc1ccccc1N1CCN(S(=O)(=O)c2ccc(-n3cnnn3)cc2)CC1,–,-28% (inactive)
C[C@H]1[C@@H](OC(=O)CCC(=O)O)OC2OC3(C)CC[C@H]4[C@H](C)CC[C@@H]1[C@@]24OO3 (stereo partly drawn),0.0398 µM (active),–
COCCn1c(=NC(=O)/C=C/c2ccccc2)sc2cc(NC(C)=O)ccc21,10 µM (active),–
COc1ccc2c(CC(=O)OCC(=O)Nc3cccc(S(N)(=O)=O)c3)coc2c1,–,-6.93% (inactive)
COCCn1c(=O)[nH]c2cc(C(=O)NCc3ccccc3)ccc2c1=O,–,2.77% (inactive)
Cc1ccc(-n2nc3c(=O)n(CCCC(=O)NCc4ccco4)nc(C)c3c2C)cc1,6.31 µM (active),–
COc1cc(CNC(=O)CCn2nc(C)c3c(C)n(-c4ccccc4)nc3c2=O)cc(OC)c1OC,12.6 µM (active),–
CCCCNC(=O)c1onc(CSc2cccc3ccccc23)c1C(=O)O,–,-3.23% (inactive)
N#Cc1ccc(Oc2ccc(-c3nc4ccccc4nc3-c3ccccc3)cc2)cc1C#N,11.2 µM (active),–
CCN(CC)S(=O)(=O)c1ccc(N2CCOCC2)c(NC(=O)C2CSC3(C)CCC(=O)N23)c1 (stereo not drawn),14.1 µM (active),–
COC(=O)[C@]1(CC(C)C)N[C@H](c2ccc(-c3ccc(F)cc3)c(OC)c2)[C@@H]2C(=O)N(C)C(=O)[C@@H]21,6.31 µM (active),–
O=C(Oc1nsnc1N1CCCCC1)N1CCOCC1,12.6 µM (active),–
CC1CCCN(c2ccc(F)cc2N)C1 (stereo not drawn),14.1 µM (active),–
O=C(c1ccc(Cl)cc1)C(CN1CCCC1)c1ccccc1 (stereo not drawn),10 µM (active),–
COc1cc2c(cc1OC)CN(CC(=O)Nc1ccc(S(=O)(=O)N3CCCC3)cc1)CC2,15.8 µM (active),–
CCc1ccccc1Nc1nc(N)nc(COC(=O)CCC(=O)c2ccc(F)cc2)n1,8.91 µM (active),–

SMILES,Potency,"activity change, negative = inhibition"
CC(C)C(=O)N1CCN(c2ccc(NC(=O)c3ccc([N+](=O)[O-])o3)cc2)CC1,8.91 µM (active),–
COc1ccc2c(c1)c(C(=O)N/N=C/c1ccc(OC)c(OC)c1)c(C)n2C,10 µM (active),–
CCCN1CCc2c(sc3nc(SCC)n(-c4ccccc4)c(=O)c23)C1,1.78 µM (active),–
Cc1ccc(SCC(=O)Nc2ccccc2C(=O)O)cc1,–,8.96% (inactive)
COc1ccc(C(=O)NCC(=O)N/N=C/c2ccc([N+](=O)[O-])s2)cc1OC,11.2 µM (active),–
O=C(CCN1C(=O)S/C(=C\c2ccccc2)C1=O)NC1CCS(=O)(=O)C1 (stereo not drawn),–,-29.3% (inactive)
CCC(=O)NCCc1cc2ccc(C)cc2[nH]c1=O,–,-7.04% (inactive)
Cc1cc([N+](=O)[O-])ccc1NC(=O)CSc1nncn1-c1cccnc1,–,-17.8% (inactive)
COc1ccc2[nH]c3c(c2c1)CCN1C(=O)N([C@@H](C)C(=O)NCCc2ccc(F)cc2)C(=O)[C@]31C,12.6 µM (active),–
CC#CC#Cc1cccc(=O)o1,8.91 µM (active),–
CCn1c(Cc2ccccc2)nnc1SCC(=O)Nc1nc(C)cs1,12.6 µM (active),–
CC(=O)Nc1sc(C)c(C)c1C(=O)OCC(=O)N(CC(C)C)C1CCS(=O)(=O)C1 (stereo not drawn),12.6 µM (active),–
O=C(Nc1ccc2c(c1)CCCN2C(=O)c1ccco1)c1cc([N+](=O)[O-])ccc1Cl,12.6 µM (active),–
COc1cc2c(O)c3c(c(-c4ccc5c(c4)OCO5)c2cc1OC)C(=O)OC3,10 µM (active),–
CCOc1cc(/C=C2\CN(CC)C/C(=C\c3ccc(O)c(OCC)c3)C2=O)ccc1O,3.98 µM (active),–
C=CCNC(=O)c1onc(CSc2cc(C)ccc2C)c1C(=O)O,–,-10.4% (inactive)
CC(=O)/C(C#N)=C1\NC(=O)C(Cc2ccc(F)cc2)S1 (stereo not drawn),10 µM (active),–
CCOC(=O)c1sc(NC(=O)CSc2ncccn2)nc1C,–,-42.1% (inactive)
CCOc1ccc2nc(C)cc(Nc3cccc([N+](=O)[O-])c3)c2c1,2 µM (active),–
COc1nc(NC(=O)c2ccc(F)cc2)nc(OC)c1-c1ccccc1,12.6 µM (active),–
CCCN(CCC)CCNC(=O)C1c2ccccc2C(=O)N2CCc3ccccc3C12 (stereo not drawn),–,-12.8% (inactive)
NNC(=O)CSc1nc(-c2ccccc2)cn1-c1ccccc1,–,-17% (inactive)
Cc1c(-c2ccccc2)nc2ccccc2c1C(=O)Nc1ccncc1,0.501 µM (active),–
COc1ccc(NC(=O)c2c(-c3c(Cl)cccc3Cl)noc2C)c(OC)c1,3.16 µM (active),–

SMILES,Potency,"activity change, negative = inhibition"
Cc1cc(Br)ccc1NC(=O)CNC(=O)Cn1ncc(Cl)c(Cl)c1=O,12.6 µM (active),–
NNc1nc(-c2ccccc2Cl)c2cc(Br)ccc2n1,11.2 µM (active),–
N#Cc1ccccc1S(=O)(=O)N1CCC(C(=O)NCc2ccccc2CN2CCCC2)CC1,12.6 µM (active),–
COc1ccc(CCN2CCCn3c2nc2c3c(=O)n(Cc3ccccc3F)c(=O)n2C)cc1OC,5.01 µM (active),–
CC(=O)/C=C/c1ccc2ccccc2n1,12.6 µM (active),–
CC(C)(C)C1C/C(=C/c2ccccn2)C(=O)/C(=C/c2ccccn2)C1 (stereo not drawn),0.316 µM (active),–
Cc1ccnc(NCc2ccc(Cl)cc2)c1,–,18% (inactive)
COC(=O)[C@@]12CCCN1[C@H](c1ccc(-c3cccc(Cl)c3)c(OC)c1)[C@H]1C(=O)N(C)C(=O)[C@H]12,2.82 µM (active),–
Cc1onc(-c2c(Cl)cccc2Cl)c1C(=O)Nc1nc(C(C)(C)C)cs1,11.2 µM (active),–
O=C(/C=C/c1ccc(Cl)c(Cl)c1)NCCCn1ccnc1,15.8 µM (active),–
Cn1c(Cc2cccc3ccccc23)nnc1SCc1ccc([N+](=O)[O-])cc1,14.1 µM (active),–
CC(=O)Nc1nc2ccccc2n1Cc1ccc(C)cc1,6.31 µM (active),–
CCN(CC)CCNC(=O)c1ccc(NC(=O)c2ccccc2-c2ccc(C(F)(F)F)cc2)cc1,12.6 µM (active),–
COc1cccc([C@@H]2Oc3ccc(OC)cc3C(=O)[C@H]2O)c1,7.94 µM (active),–
CCO[C@H]1OC(C(=O)N2CCN(Cc3ccc4c(c3)OCO4)CC2)=C[C@@H](c2ccc(C(F)(F)F)cc2)[C@@H]1CCCO,3.55 µM (active),–
CCc1ccc(-c2cn(C3CCCCC3)c(=S)[nH]2)cc1,14.1 µM (active),–
CC1CCC/C=C/C(=O)c2c(O)cc(O)cc2CC(=O)O1 (stereo not drawn),7.08 µM (active),–
CCn1c(=O)cc(C(=O)OC)sc1=Nc1ccc(F)c(F)c1,–,-21.8% (inactive)
CC(=O)c1ccc(NC(=O)C[n+]2cccc(C)c2)cc1,–,-2.21% (inactive)
Cc1cccc(N2CCN(S(=O)(=O)c3ccc4c(c3)NC(=O)CO4)CC2)c1C,15.8 µM (active),–
CCOC(=O)c1c[nH]c2cc(OCC(C)C)c(OCC(C)C)cc2c1=O,0.199 µM (active),–
O=C(c1cccc(Cl)c1)c1nn(-c2ccccc2)c(=O)cc1C(F)(F)F,12.6 µM (active),–
COc1ccc(C(=O)NC2CCCc3c2cnn3-c2cccc(C)c2C)o1 (stereo not drawn),12.6 µM (active),–
CCCCN(CCCC)CC(O)c1cc(Cl)cc2c1-c1ccc(Cl)cc1/C2=C/c1ccc(Cl)cc1 (stereo not drawn),0.0562 µM (active),–

SMILES,Potency,"activity change, negative = inhibition"
O=C(CSc1ccc(-c2cccnc2)nn1)Nc1ccccc1C(F)(F)F,–,-11.1% (inactive)
C=C1c2c(Cl)ccc(O)c2C(O)=C2C(=O)[C@@]3(O)C(O)=C(C(N)=O)C(=O)[C@@H](N(C)C)[C@@H]3[C@@H](O)[C@H]12,4.47 µM (active),–
Cc1c(OC(C)C(=O)N2C[C@H]3C[C@@H](C2)c2cccc(=O)n2C3)ccc2c3c(c(=O)oc12)CCC3 (stereo partly drawn),12.6 µM (active),–
CCCCNC(=O)c1ccc(CS(=O)(=O)c2cccc(C(F)(F)F)c2)o1,–,-12.9% (inactive)
COc1ccc2nc3oc(C(=O)NCc4cccs4)cc3cc2c1,3.55 µM (active),–
CC(=O)c1ccc(N/N=C(/C(N)=O)C2=NC(C)(C)Cc3ccccc32)cc1,7.08 µM (active),–
Cc1ccccc1NC1=NCC(c2ccc([N+](=O)[O-])cc2)S1 (stereo not drawn),11.2 µM (active),–
COC(=O)c1cn(C)c2ccc(S(=O)(=O)N3CCCC3)cc2c1=O,–,-9.9% (inactive)
Cc1ccc(NC(=O)c2cc(C(C)(C)C)nn2Cc2ccccc2)cc1,11.2 µM (active),–
COc1ccccc1-n1c(SCC(=O)Nc2cc(C)on2)nc2c([nH]c3ccccc32)c1=O,8.91 µM (active),–
COCCn1c(C)cc(C(=O)CSc2cc(C)c3ccc(OC)cc3n2)c1C,12.6 µM (active),–
CNC(=S)N(CCc1c(C)[nH]c2ccc(C)cc12)Cc1cc(OC)c(OC)c(OC)c1,12.6 µM (active),–
CCn1c(=O)n(CC)c2cc(N3CCCC3)c(NC(=O)c3ccc(C)cc3)cc21,11.2 µM (active),–
CC(C)Cc1ccc(CN2CCCC(NC(=O)CCn3cnnn3)C2)cc1 (stereo not drawn),–,-7.89% (inactive)
COC(=O)C1=C(C)Nc2ncnn2C1c1ccccn1 (stereo not drawn),–,-2.2% (inactive)
Cc1cc(Cl)cc(C)c1OCCn1ccnc1,12.6 µM (active),–
COc1ccc(CN2CCN(C(=O)CCC(=O)Nc3nnc(C4CCCCC4)s3)CC2)cc1F,12.6 µM (active),–
O=C(CCl)Nc1cccc(S(=O)(=O)NC2=NCCC2)c1,1.26 µM (active),–
CC(C)(C(=O)N[C@H](CO)c1ccccc1)C(=O)N[C@H](CO)c1ccccc1,–,-2.48% (inactive)
COc1cccc2sc(NNC(=O)c3nc4ccccc4s3)nc12,15.8 µM (active),–
CCOc1ccc(NC(=O)CC2C(=O)N(c3ccccc3)C(=O)N2CCOC)cc1 (stereo not drawn),–,-1.36% (inactive)
